Where “and” joins values, the source holds several entries; their conditions need not be identical. Equal entries are not always repeated. A number with no mark means an inactive call. Results filed as inconclusive are left out. A call without a number means that no potency is given here. Calls of active or inactive are those of the source. Unless noted, the call rests on the fitted dose curve; in most records, active means well fitted curve in the direction sought with a large enough effect; inconclusive means small, poorly fitted or top-dose-only effect, or another doubt; inactive means no such curve, though single readings can be large; an effect the other way counts as inactive or inconclusive.
Legend:
[1] = Stat Signaling Pathway (AID 446; active means well fitted curve in either direction with a large enough effect, not every such curve was filed as active;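 further: ME-180 cervical cancer cells given 40 pM IL-6 alongside compound; SIE-controlled beta-lactamase reporter measured as 460/530 nm FRET emission ratio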); conditions: ME-180 SIE beta-lactamase reporter, IL-6 stimulated, 5 h; series mostly up to 17.2 µM
Method in brief: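 Screening format detects activators and inhibitors alike: ME-180 SIE-bla cells stimulated at 40 pM IL-6 for 5 hrs with compound, then dual-emission beta-lactamase read at 405 nm excitation.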

[2] = target: Glucocorticoid receptor (Homo sapiens) (UniProt P04150); test: GR-GFP Redistribution (AID 450;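 active means compounds whose dose series gives a full or clear partial fitted curve of increased nuclear translocation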; further: potency means the concentration at half of the fitted maximal effect); conditions: U2OS GR-GFP nuclear translocation, laser cytometry, 2 h
Glucocorticoid receptor (Homo sapiens), sequence (P04150 whole entry, looked up, the tested form may be a part): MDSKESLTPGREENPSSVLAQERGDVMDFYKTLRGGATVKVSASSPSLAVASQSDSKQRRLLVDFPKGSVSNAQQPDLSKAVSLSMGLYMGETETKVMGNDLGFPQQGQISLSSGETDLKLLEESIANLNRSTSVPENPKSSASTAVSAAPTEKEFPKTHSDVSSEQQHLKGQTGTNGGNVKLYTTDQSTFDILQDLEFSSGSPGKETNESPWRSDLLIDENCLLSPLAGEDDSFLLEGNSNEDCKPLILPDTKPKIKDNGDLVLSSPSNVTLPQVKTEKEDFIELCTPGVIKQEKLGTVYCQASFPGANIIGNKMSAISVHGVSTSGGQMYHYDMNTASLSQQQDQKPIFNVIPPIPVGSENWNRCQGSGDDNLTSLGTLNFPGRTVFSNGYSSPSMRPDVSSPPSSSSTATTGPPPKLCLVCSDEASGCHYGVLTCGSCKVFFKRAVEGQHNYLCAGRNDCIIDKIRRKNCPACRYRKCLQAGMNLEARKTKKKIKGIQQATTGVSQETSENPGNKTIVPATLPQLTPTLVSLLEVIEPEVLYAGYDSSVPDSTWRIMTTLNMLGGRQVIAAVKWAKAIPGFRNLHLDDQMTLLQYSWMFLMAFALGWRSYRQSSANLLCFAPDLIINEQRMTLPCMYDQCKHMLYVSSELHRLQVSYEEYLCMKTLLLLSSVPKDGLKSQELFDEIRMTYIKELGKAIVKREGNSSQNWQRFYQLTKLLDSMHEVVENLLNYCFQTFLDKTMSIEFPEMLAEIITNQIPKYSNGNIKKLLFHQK

[3] = target: Glucocorticoid receptor (Homo sapiens) (UniProt P04150); test: GR-EFC Redistribution (AID 451; calls by dose curve; further: potency means the concentration at half of the fitted maximal effect); conditions: CHO-K1 GR-EFC translocation, beta-gal luminescence, 2 h
Method in brief: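 CHO-K1 cells stably expressing nuclear-localized β-gal enzyme acceptor and GR fused C-terminally to the enzyme donor fragment; ligand-driven nuclear translocation restores β-gal by complementation. Compounds titrated up to 46 uM final, 2 h at 37 °C; luminescence read.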

[4] = target: Mitogen-activated protein kinase 10 (Mus musculus) (UniProt Q61831); test: JNK3 AlphaScreen Assay (AID 530; active means well fitted curve in either direction with a large enough effect, not every such curve was filed as active;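 further: kinase came from lysate of stimulated human HepG2 cells; signal reports phosphorylation of biotinylated GST-cJun 1-79 at Ser73 with 10 µM ATP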); conditions: JNK3 lysate, c-Jun phosphorylation; series mostly up to 57.1 µM
Method in brief: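 Inhibitors reduce antibody binding to phosphorylated biotin-cJun, lowering AlphaScreen luminescence. Lysates from HepG2 cells pre-activated by IL-1beta plus TNF-alpha supplied JNK3; compounds were titrated.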

[5] = target: 3',5'-cyclic-AMP phosphodiesterase 4B (Homo sapiens) (UniProt Q07343); test: qHTS Assay for Inhibitors of PDE-IV (AID 607; active means well fitted activation curve with a large enough effect in the main read-out, with a control signal flat, not every such curve was filed as active); conditions: HEK293 ACTOne CNG channel cells, membrane potential fluorescence; series mostly up to 22.9 µM
3',5'-cyclic-AMP phosphodiesterase 4B (Homo sapiens), sequence (Q07343 whole entry, looked up): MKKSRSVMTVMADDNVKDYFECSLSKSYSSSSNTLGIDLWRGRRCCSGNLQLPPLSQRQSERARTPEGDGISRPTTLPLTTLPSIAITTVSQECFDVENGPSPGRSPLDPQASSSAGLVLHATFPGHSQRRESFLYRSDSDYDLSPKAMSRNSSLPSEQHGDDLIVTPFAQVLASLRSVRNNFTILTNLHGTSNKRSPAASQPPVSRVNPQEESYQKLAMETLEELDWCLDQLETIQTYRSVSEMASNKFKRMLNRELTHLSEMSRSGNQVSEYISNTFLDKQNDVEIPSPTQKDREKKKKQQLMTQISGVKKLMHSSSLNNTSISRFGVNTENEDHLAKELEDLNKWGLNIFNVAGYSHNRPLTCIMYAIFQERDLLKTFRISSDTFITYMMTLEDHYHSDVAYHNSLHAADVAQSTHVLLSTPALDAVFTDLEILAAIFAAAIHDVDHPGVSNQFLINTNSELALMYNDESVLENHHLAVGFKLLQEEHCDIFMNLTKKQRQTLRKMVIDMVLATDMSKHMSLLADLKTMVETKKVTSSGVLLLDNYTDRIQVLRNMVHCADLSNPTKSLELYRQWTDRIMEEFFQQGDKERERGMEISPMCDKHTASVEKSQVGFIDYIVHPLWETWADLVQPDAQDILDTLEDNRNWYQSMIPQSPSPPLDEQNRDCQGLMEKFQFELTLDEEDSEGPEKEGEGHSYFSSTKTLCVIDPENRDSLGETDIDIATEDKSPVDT
Method in brief: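 The readout is membrane depolarisation from a cAMP-sensing CNG channel, detected with a potential dye at ex 535/em 590. Cells were HEK293-derived (endogenous PDE-IV) at 1000 cells/well, titrated up to 22.9 uM final.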

[6] = Cell Viability - NIH 3T3 (AID 541); conditions: NIH 3T3 cell viability, qHTS; series mostly up to 92.2 µM; further: nearly all actives have a fitted effect of over 25% in size; further: potency means the concentration at half of the fitted maximal effect
Method in brief: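 Luminescent ATP signal (CellTiter-Glo) served as the viability read-out after NIH 3T3 cells were exposed to compounds over a concentration range for 40 hr at 37 °C. Hill-equation modelling of concentration-response data gave AC50.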

[7] = Cell Viability - HUV-EC-C (AID 542); conditions: HUV-EC-C endothelial cell viability, qHTS; series mostly up to 92.2 µM; further: nearly all actives have a fitted effect of over 35% in size
Method in brief: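 qHTS cytotoxicity: HUV-EC-C, 1000 cells/well, 5 hr settle, compound 40 hr 37 °C, CellTiter-Glo, luminescence. AC50 via Hill equation.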

[8] = Cell Viability - H-4-II-E (AID 543); conditions: H-4-II-E rat hepatoma viability; series mostly up to 92.2 µM; further: nearly all actives have a fitted effect of over 35% in size; further: potency means the concentration at half of the fitted maximal effect
Method in brief: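 Luminescent ATP signal (CellTiter-Glo) served as the viability read-out, with cytotoxicity seen as a concentration-dependent ATP drop. Cells were treated for 40 hours in complete medium. AC50 values derive from Hill-equation modelling.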

[9] = Cellular Toxicity (caspase-3) HepG2 (AID 654); conditions: HepG2 caspase-3 activation, luminescence, 0% = DMSO only, 100% = tamoxifen; series mostly up to 92.2 µM;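 further: cells exposed to compound for 16 hours before reading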
Method in brief: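 Cells plated 5 hr at 37 °C, compound added, incubated 16 hr at 37 °C. Caspase-Glo 3/7 reagent followed, 20 min at room temperature, then luminescence read. Activation scored as signal increase; AC50 from Hill fit.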

[10] = Cellular Toxicity (caspase-3) Jurkat (AID 655); conditions: Jurkat caspase-3 activation, luminescence, DMSO = 0%, tamoxifen = 100%; series mostly up to 92.2 µM;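 further: cells exposed to compound for 16 h at 37 °C before reading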
Method in brief: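 qHTS in human Jurkat T-cell leukemia line: 16 hr compound treatment at 37 °C, caspase-3/7 activity measured by Caspase-Glo luminescence. AC50 derived from Hill equation.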

[11] = Cellular Toxicity (caspase-3) HUV-EC-C (AID 656); conditions: HUV-EC-C cells, caspase-3 activation (apoptosis), vehicle = 0, 100 µM tamoxifen = 100%; series mostly up to 92.2 µM
Method in brief: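 Concentration-dependent caspase 3/7 induction was assessed in HUV-EC-C cells exposed for 16 hours. Data scaled between DMSO and tamoxifen (100 uM) controls.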

[12] = Cellular Toxicity (caspase-3) SHSY5Y (AID 657); conditions: SH-SY5Y caspase-3 activation, DMSO zero, 10 µM staurosporine = 100%; series mostly up to 91.7 µM;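 further: cells exposed to compound for 16 hours at 37 °C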
Method in brief: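 Readout: caspase-cleaved peptide-aminoluciferin substrate driving luciferase light in SH-SY5Y neuroblastoma cells after 16 h treatment. Response normalized to DMSO and 10 uM staurosporine controls.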

[13] = Cellular Toxicity (caspase-3) BJ (AID 658); conditions: BJ fibroblasts, luminescence, normalized: DMSO 0%, staurosporine 100%; series mostly up to 91.7 µM
Method in brief: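 Luminescent aminoluciferin-substrate cleavage reports caspase 3/7 activity in normal human BJ fibroblasts after 16 hr compound exposure at 37 °C. Normalized to DMSO (basal) and 10 uM staurosporine (100%); AC50 from Hill fit of concentration-response.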

[14] = Cellular Toxicity (caspase-3) MRC-5 (AID 659); conditions: MRC-5 cells, luminescence, normalized: DMSO 0%, 10 µM staurosporine 100%; series mostly up to 91.7 µM
Method in brief: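 Luminescence from caspase-cleaved aminoluciferin substrate (Caspase-Glo 3/7, 1 hr RT) reports caspase 3/7 activity in MRC-5 lung fibroblasts after 16 hr compound exposure. Normalized to DMSO basal and 10 uM staurosporine as 100%; AC50 from Hill fits.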

[15] = Cellular Toxicity (caspase-3) Mesangial (AID 660); conditions: mesangial cells, normalized: DMSO 0%, 100 µM tamoxifen 100%; series mostly up to 91.7 µM;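 further: combined caspase 3 and 7 activity read by Caspase-Glo luminescence; cells exposed to compound for 16 h before the caspase read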
Method in brief: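 Mesangial cells, 1000/well, 5 h settle at 37 °C; compound 16 h, 37 °C; Caspase-Glo 3/7 reagent 20 min RT; luminescence. Norm.: DMSO = 0%, tamoxifen 100 uM = 100%. AC50, Hill fit.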

[16] = Cellular Toxicity (caspase-3) SK-N-SH (AID 661); conditions: SK-N-SH caspase-3 activation, qHTS, DMSO as zero, staurosporine as full; series mostly up to 91.7 µM
Method in brief: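 Human neuroblastoma SK-N-SH, 1500 cells/well, 5 hr pre-incubation, then compound 16 hr, 37 °C. Caspase-Glo 3/7 reagent, 1 hr RT, luminescence. Norm. to DMSO/10 uM staurosporine; Hill-fit AC50.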

[17] = Cell Viability - N2a (AID 540); conditions: N2a mouse neuroblastoma cell viability; series mostly up to 92.2 µM; further: nearly all actives have a fitted effect of over 45% in size
Method in brief: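 Luminescent ATP signal (CellTiter-Glo, 20 min at room temperature) served as the viability read-out after N2a cells were treated with compounds for 40 hours at 37 °C. Concentration-response data were fitted to the Hill equation for AC50.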

[18] = Cell Viability - SH-SY5Y (AID 544); conditions: SH-SY5Y neuroblastoma cell viability; series mostly up to 92.2 µM; further: nearly all actives have a fitted effect of over 55% in size
Method in brief: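 Luminescent ATP read-out (CellTiter-Glo) measures loss of viable SH-SY5Y neuroblastoma cells after 40 hr compound exposure at 37 °C. AC50 values derive from standard Hill modelling of qHTS concentration-response data.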

[19] = Cell Viability - Renal Proximal Tubule (AID 545); conditions: renal proximal tubule cells viability, primary cells of rat origin; series mostly up to 91.7 µM; further: nearly all actives have a fitted effect of over 40% in size
Method in brief: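 In this qHTS format, normal rat kidney-derived proximal tubule cells in complete culture medium receive compound titrations, then sit 40 hours at 37 °C before luciferase-based ATP quantitation; potency is reported as AC50 from concentration-response curves.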

[20] = Cell Viability - Mesenchymal (AID 546); conditions: mesenchymal cells viability, qHTS; series mostly up to 91.7 µM;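 further: cells exposed to compound for 40 hours before reading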
Method in brief: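 Normal human renal glomerulus-derived kidney mesenchymal cells, 1000 per well in complete medium, were treated with compounds for 40 hr at 37 °C. Viability was read as intracellular ATP by CellTiter-Glo luminescence; AC50 values came from Hill-equation fits of qHTS concentration-response data.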

Compound	outcome [1]	Potency [2]	Potency [3]	outcome [4]	outcome [5]	Potency [6]	outcome [7]	Potency [8]	outcome [9]	outcome [10]	outcome [11]	outcome [12]	outcome [13]	outcome [14]	outcome [15]	outcome [16]	outcome [17]	outcome [18]	outcome [19]	outcome [20]
CN1CCN(CCCN2c3ccccc3Sc3ccc(C(F)(F)F)cc32)CC1	inactive	> 46 µM and > 20.6 µM	> 46 µM and > 20.6 µM and > 9.22 µM	inactive	inactive															
N#Cc1ccc(C(c2ccc(C#N)cc2)n2cncn2)cc1	inactive	> 20.6 µM	> 20.6 µM	inactive	inactive															
CC(C[N+](C)(C)C)OC(N)=O (stereo not given)	inactive	> 20.6 µM																		
Cn1cnc([N+](=O)[O-])c1Sc1ncnc2nc[nH]c12	inactive	> 46 µM and > 20.6 µM	> 46 µM and > 20.6 µM	inactive	inactive	3.98 µM (active)	inactive	0.631 µM (active)	inactive	inactive	inactive	inactive	inactive	inactive	inactive	inactive				
CCCC(CCC)C(=O)O	inactive	> 46 µM	> 46 µM	inactive	inactive	inactive	inactive		inactive	inactive	inactive	inactive	inactive	inactive	inactive	inactive	inactive	inactive	inactive	inactive
NC(N)=NC(=O)c1nc(Cl)c(N)nc1N	inactive	> 46 µM and > 20.6 µM	> 46 µM and > 20.6 µM	inactive	inactive	inactive	inactive		inactive	inactive	inactive	inactive	inactive	inactive	inactive	inactive	inactive		inactive	inactive
NC[C@H](O)c1ccc(O)c(O)c1	inactive	> 46 µM	> 46 µM	inactive	inactive															
O=c1[nH]cnc2[nH]ncc12	inactive	> 46 µM	> 46 µM	inactive	inactive	inactive	inactive	inactive	inactive	inactive	inactive	inactive	inactive	inactive	inactive	inactive	inactive	inactive	inactive	inactive
Nc1nc2c(ncn2COCCO)c(=O)[nH]1	inactive	> 46 µM and > 20.6 µM	> 46 µM and > 20.6 µM	inactive	inactive															
CCOC(=O)C1=C[C@@]2(CC)CCCN3CCc4c(n1c1ccccc41)[C@H]32	inactive	> 46 µM and > 20.6 µM	> 46 µM and > 20.6 µM	inactive	inactive															
NC(=O)c1cnccn1	inactive	> 46 µM	> 46 µM	inactive	inactive	inactive	inactive	inactive	inactive	inactive	inactive	inactive	inactive	inactive	inactive	inactive	inactive	inactive	inactive	inactive
CC(=O)Oc1ccccc1C(=O)O	inactive	> 46 µM	> 46 µM	inactive	inactive	inactive	inactive	inactive	inactive	inactive	inactive	inactive	inactive	inactive	inactive	inactive	inactive	inactive	inactive	inactive
